This is part of a sample that, as a whole, favours compounds with a hit. Of some 83,000 tested, about 20% had one in any assay.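 Results are percent growth after 48 hours of single-concentration exposure. 100 means growth as in untreated cells, lower positive values show inhibition; negative values down to -100 show cell death.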 Active and inactive are the calls of the source. Rule for the calls: active = growth percent below 10; inactive = the rest.
What was measured:
Assay in all cases: NCI-60 one-dose screen, 48 h (100 = growth as untreated, 0 = no growth, -100 = all killed)
[1] = tested on: SK-MEL-2 melanoma; details: 10 µM
[2] = tested on: EKVX NSCLC; details: 10 µM unless noted
[3] = tested on: SN12C renal; details: 10 µM unless noted
[4] = tested on: UO-31 renal; details: 10 µM unless noted
[5] = tested on: TK-10 renal; details: 10 µM unless noted
[6] = tested on: ACHN renal; details: 10 µM unless noted
[7] = tested on: CAKI-1 renal; details: 10 µM unless noted
[8] = tested on: CCRF-CEM leukemia; details: 10 µM unless noted
[9] = tested on: MOLT-4 leukemia; details: 10 µM unless noted
[10] = tested on: A498 renal; details: 10 µM unless noted

Measured: growth

CCOC(=O)C1=C(C)N=C2Sc3cc(OC(F)(F)F)ccc3N2[C@H]1c1ccccn1
inactive: [1] 43.6% | [2] 26.8% | [3] 47.4% | [4] 33.1% | [5] 51.1% | [6] 32.8% | [7] 27.9% | [8] 43.3% | [9] 29.5%

CC(N)C(Cc1ccc(Cl)cc1)c1ccc(Cl)cc1 (stereo not drawn)
active: [1] -58%
inactive: [2] 83.7% | [3] 87% | [4] 55.8% | [5] 45.5% | [6] 80.5% | [7] 59.6% | [8] 65.6% | [9] 34.9%

O=C1CC(c2ccc(Cl)cc2)c2ncn(-c3cccc(Cl)c3)c2N1 (stereo not drawn)
inactive: [1] 44.8% | [2] 73.5% | [3] 56.1% | [4] 50.5% | [5] 95.8% | [6] 52.6% | [7] 75.3% | [9] 44.4%

CCCCCCCC(=O)SCC/C=C/[C@@H]1CC(=O)NCc2cccc(n2)C2=N[C@@](C)(CS2)C(=O)N[C@@H](C(C)C)C(=O)O1
inactive: [2] 22.2% | [3] 22.6% | [9] 14.3%
active: [1] -1.86% | [4] -8.17% | [5] -16.1% | [6] -11.8% | [7] -38.8%

COc1ccc2c(CCCc3ccc(Cl)cc3Cl)c3[n+](cc2c1OC)CCc1cc2c(cc1-3)OCO2
active: [1] -22.8% | [3] -24.9% | [5] 0.636% | [8] 5.42% | [9] -9.91%
inactive: [2] 23.1% | [4] 25.4% | [6] 21.9% | [7] 71.9%

CSc1nc2ncnc(SC)c2[nH]1
inactive: [1] 99.4% | [2] 94% | [3] 100% | [4] 82% | [5] 99.8% | [6] 103% | [7] 90.9% | [8] 105% | [9] 98.9%

COc1ccc2c(c1OC)C(=O)O[C@@H]2[C@H]1c2c(c(C#CC#Cc3ccc(F)c(F)c3)c3c(c2OC)OCO3)CCN1C
inactive: [1] 91.8% | [2] 90.3% | [3] 100% | [4] 70.5% | [5] 95.3% | [6] 95% | [7] 86.6% | [8] 101% | [9] 89%

COc1ccc(C2CC(=O)c3c(O)c(OC)c(OC)c(OC)c3O2)c(O)c1 (stereo not drawn)
inactive: [1] 52% | [2] 48.4% | [3] 47.4% | [4] 54.2% | [5] 73.1% | [6] 44.3% | [7] 41.1% | [8] 25.5% | [9] 22.6%

CCC1(/C=N/NC(N)=S)NC(=O)NC1=O (stereo not drawn)
inactive: [1] 109% | [2] 104% | [3] 95.6% | [4] 87.5% | [5] 102% | [6] 109% | [7] 94.1% | [8] 102% | [9] 90%

NS(=O)(=O)c1ccc(CCN2C(=O)/C(=C\c3ccc(Cl)cc3)C=C2c2ccc3ccccc3c2)cc1
inactive: [1] 106% | [2] 89.4% | [3] 94% | [4] 78.4% | [5] 95.5% | [6] 90% | [7] 82.4% | [8] 106% | [9] 86.3%

O=C(Nc1ccc(C(=O)Nc2ccc(C3=NCCCN3)cc2)cc1)Nc1ccc(C2=NCCCN2)cc1
inactive: [1] 62.8% | [2] 61.4% | [3] 91.6% | [4] 82.6% | [5] 96.7% | [6] 86% | [10] 119% | [8] 70.9% | [9] 81.5%

C=C1C(=O)O[C@H]2[C@H]1CC/C(CNC(=O)c1cc3cc(OC)ccc3[nH]1)=C\CC[C@@]1(C)O[C@@H]21
active: [1] -42.7% | [2] -55.9% | [3] -38.5% | [4] -75.8% | [5] -83% | [6] -76.2% | [7] -74.1% | [8] -19.3% | [9] -31%

COC(=O)[C@]12CC[C@@H](C)[C@H](C)[C@@H]1C1=CC[C@@H]3[C@@]4(C)C(C#N)=CC(C)=C4CC[C@@]3(C)[C@]1(C)CC2
inactive: [1] 82.9% | [2] 92.8% | [3] 93.3% | [4] 84.8% | [5] 99.2% | [6] 79% | [7] 76.8% | [9] 78.8%

CCOC(=O)C1=C(C)N=C2Sc3cccc(OC)c3N2[C@H]1c1ccccn1
inactive: [1] 99.3% | [2] 85.8% | [3] 93.4% | [4] 75.3% | [5] 117% | [6] 101% | [7] 89.2% | [8] 102% | [9] 96.9%

CC(C)[C@@H]1CC[C@]2(CO2)[C@@H]2C(=O)OCC(C(=O)O)=C[C@H]21
active: [1] -65.8% | [3] 2.26% | [4] 5.96% | [6] 3.14% | [7] 6.64% | [8] 0.852% | [9] -17.6%
inactive: [2] 71.5% | [5] 11.6%

CCCCCCCC(=O)SCC/C=C/[C@@H]1CC(=O)NCc2cccc(n2)C2=N[C@@](C)(CS2)C(=O)N[C@@H](C(C)C)C(=O)N1
inactive: [1] 18.1% | [2] 51.3% | [3] 55.7% | [4] 50.8% | [5] 12% | [6] 59.6% | [7] 82.3% | [8] 44.9% | [9] 17.5%

CCN(CCN(C)C)C(=O)CNCc1cc(C(N)=O)ccn1
inactive: [1] 94.8% | [2] 104% | [3] 98.8% | [4] 93.2% | [5] 96.4% | [6] 108% | [7] 105% | [8] 93.6% | [9] 99.8%

O=C(Nc1ccc(N=Nc2ccccc2)cc1)c1cccc2ccccc12
inactive: [1] 56.4% | [2] 71.5% | [3] 78.8% | [4] 68.3% | [5] 76.2% | [6] 77.5% | [7] 70.8% | [8] 49.8% | [9] 37.2%

O=C1CC(c2ccc3c(c2)OCO3)c2ncn(-c3ccc(Cl)cc3)c2N1 (stereo not drawn)
inactive: [1] 43.4% | [2] 68.2% | [3] 56.6% | [4] 61.3% | [5] 67.9% | [6] 53.9% | [7] 37.1% | [8] 28.2% | [9] 32%

Nc1c(C(=O)c2ccccc2)sc2nc(-c3cccs3)cc(-c3cccs3)c12
inactive: [1] 40.9% | [2] 62.2% | [3] 59.5% | [4] 60.5% | [5] 81.6% | [6] 55.7% | [7] 50.5% | [8] 40.1% | [9] 44.8%

COc1ccc2c(CCCCC(c3ccccc3)c3ccccc3)c3[n+](cc2c1OC)CCc1cc2c(cc1-3)OCO2
inactive: [7] 16.6%
active: [1] -70.4% | [2] -31.8% | [3] -77.7% | [4] -42.1% | [5] -51% | [6] -19.1% | [8] 5.53% | [9] -20.7%

C=CCC(=O)N[C@H](/C=C/C(=O)O)Cc1ccc(-c2cc(Cl)cc(Cl)c2)cc1
inactive: [1] 101% | [2] 95.9% | [3] 100% | [4] 81% | [5] 104% | [6] 102% | [7] 86.3% | [8] 102% | [9] 91.2%

NN1C(=O)CSC1=S
inactive: [1] 95% | [2] 98.6% | [3] 102% | [4] 94% | [5] 95.2% | [6] 107% | [7] 93.9% | [8] 108% | [9] 98.8%

CC(C)=CCc1cc2c(cc1O)C1=C(C(=O)C3=C(NCCS3(=O)=O)C1=O)C(C=C(C)C)O2 (stereo not drawn)
active: [3] -43.3% | [8] 0.962% | [9] -22.3%
inactive: [1] 19.3% | [2] 48.6% | [4] 41.6% | [5] 122% | [6] 62.4% | [10] 94.9%

COc1ccc2nc3cc(Cl)ccc3c(Nc3ccc(N(C)C)cc3)c2c1
inactive: [1] 96.8% | [2] 92.9% | [3] 91.1% | [4] 84% | [5] 128% | [6] 100% | [10] 94.6% | [8] 57.5%
active: [9] 0.475%

Nc1nc(N)c2cc(CNc3ccc(C(=O)NC(CC(=O)O)C(=O)O)cc3)ccc2n1 (stereo not drawn)
inactive: [1] 72.3% | [2] 43.2% | [3] 15.5% | [4] 35.8% | [5] 61.2% | [6] 25.9% | [10] 19.1% | [8] 23% | [9] 32.8%

CCN1CCN(c2nc(C)cc(N(CCNc3ccnc4cc(Cl)ccc34)Cc3ccc4c(c3)OCO4)n2)CC1
inactive: [2] 68.2% | [3] 59.3% | [10] 53.2%
active: [1] -55.8% | [4] -41.7% | [5] -47.1% | [6] -17.2% | [8] -1.37% | [9] -3.96%

CCN1CCN(c2nc(C)cc(N(CCCNc3ccnc4cc(Cl)ccc34)Cc3ccc4c(c3)OCO4)n2)CC1
active: [1] -60.1% | [4] -86.8% | [5] -70.7% | [6] -25% | [10] -27.7% | [8] -13.5% | [9] -14.1%
inactive: [2] 35.8% | [3] 30.1%

CC(=Nc1ccccc1)C1=C(O)C(Cc2ccccc2)NC1=O (stereo not drawn)
active: [10] -22.1% | [8] -10.9% | [9] 0.239%
inactive: [1] 26.9% | [2] 23.3% | [3] 36.6% | [4] 43.6% | [5] 54.2% | [6] 40.8%
